According to ChEMBL document CHEMBL3988442, “University of Dundee, Small-Polar-MMV Screening Library” (2021):
The campaign covered roughly 48,000 compounds. About 13,000 (27%) showed an effect of 50% or more. The list shows a part of the results.

What follows are compounds tested on Wolbachia pipientis (assay: Anti-Wolbachia Cell-Based Screen). Details: 5 µM.
Assay type: functional
Parameters: scale not given: in the data most compounds retested in dose-response had high values

Point of comparison: `COc1coc(C(=O)Nc2nc(-c3ccncc3)cs2)cc1=O`, “Percent Effect” value 126.8%. Against it:
- COc1nc(C)ccc1CNC(=O)NC(C)Cc1c(C)nn(C)c1C (configuration not stated) — lower, -7.556%
- CC(Cn1cccn1)NC(=O)NCc1cccs1 (configuration not stated) — lower, -5.342%
- CC(Cn1cccn1)NC(=O)Nc1cccnc1 (configuration not stated) — lower, -4.722%
- O=C(NCc1cccnc1)Nc1ccn(CC(F)F)n1 — lower, -3.627%
- CC(Cn1cccn1)NC(=O)NCCc1ccc(Cl)s1 (configuration not stated) — lower, 2.539%
- CC(Cn1cccn1)NC(=O)NCc1ccoc1 (configuration not stated) — higher, 138.9%
- Cc1ccc(CNC(=O)NC(C)Cn2cccn2)cn1 (configuration not stated) — lower, 102.7%
- CC(Cn1cccn1)NC(=O)NCc1cccnc1 (configuration not stated) — lower, 125.3%
- CC(C)CN1CCC(c2nnc(CN3CCCC3)n2C2CC2)CC1 — lower, 11.32%
- O[C@H]1[C@H](n2cc(CN3CCCC3)nn2)c2ccccc2C12CCNCC2 — lower, -10.15%
- CCN(CC)S(=O)(=O)CCNC(=O)c1cc2cccc(F)c2o1 — lower, -15.07%
- COC1CCCN(c2nc(C)nc3c2CCN(Cc2ccco2)CC3)C1 (configuration not stated) — lower, -0.6049%
- Cc1nc2c(c(N3CCCC(OCc4ccccn4)C3)n1)CCNCC2 (configuration not stated) — lower, 98.85%
- Nc1nc2c(c(N3CCCC(OCc4ccccn4)C3)n1)CCNCC2 (configuration not stated) — lower, 94.61%
- Nc1nc2c(c(N3CCCC(CN4CCCC4=O)C3)n1)CCNCC2 (configuration not stated) — lower, -1.007%
- Cc1nc(N2CCCC(OCc3ccccn3)C2)c2c(C)noc2n1 (configuration not stated) — lower, 99.09%
- Cc1nn(C)c2ncnc(N3CCCC(OCc4cccnc4)C3)c12 (configuration not stated) — lower, 4.594%
- Cc1nc2c(c(N3CCC(CCn4cccn4)CC3)n1)CCNCC2 — lower, 1.957%
- Nc1nc2c(c(N3CCCC3)n1)CCN(Cc1ccccn1)CC2 — lower, 7.613%
- Cc1nn(C)c2ncnc(N3CCCC(OCc4ccccn4)C3)c12 (configuration not stated) — lower, -6.916%
- Cn1cc(CN2CCc3c(c(COCC#N)nn3C)C2)cn1 — lower, -10.53%
- O=C(c1cccnc1-n1cncn1)N1CCN(CC(F)(F)F)CC1 — lower, -6.052%
- CCc1cnc(C)nc1NCCc1nc(N)cc(O)n1 — lower, 1.724%
- CN(C)S(=O)(=O)NCc1nc(-c2cccc(F)c2)c(-c2ccccn2)[nH]1 — lower, -1.399%
- N#Cc1ccccc1CN1CCc2sccc2C1 — lower, -11.84%
- CCC(NC(=O)CN(C)Cc1ccc(C)o1)c1ccc(Br)cc1 (configuration not stated) — lower, 7.959%
- Cc1ncsc1CN1CC[C@H]2OCC[C@@]2(C(=O)N2CCCO2)C1 — lower, -1.32%
- O=C(N1CCCO1)[C@@]12CCO[C@@H]1CCN(Cc1ccsc1)C2 — higher, 127%
- Cc1ccc(CN2CC[C@H]3OCC[C@@]3(C(=O)N3CCCO3)C2)s1 — lower, 100.6%
- COC[C@@]12CCO[C@@H]1CCN(Cc1ccc(C)s1)C2.O=C(O)C(F)(F)F — lower, -10.75%
- c1cnn(CC2CCCCN2Cc2cn3ccsc3n2)c1 (configuration not stated) — lower, 2.763%
- COc1ccc2c(=O)n(CC3CCCCN3C)ccc2c1OC (configuration not stated) — lower, -25.61%
- CCN1C[C@@H]2CN(S(=O)(=O)c3cccs3)C[C@@H]2C1=O — lower, -17.06%
- N#Cc1cc(NS(=O)(=O)CC2CCCCO2)ccc1F (configuration not stated) — lower, -2.711%
- CCCc1ccc(OC23CCCN(CC2)C3)c(OC)c1 (configuration not stated) — lower, 112.6%
- COc1ccc(CN2CCCC3(CC2)CNC(=O)O3)cc1OC (configuration not stated) — lower, 1.159%
- CCCc1ccc(OCCNCc2ccco2)c(OC)c1.Cl — lower, -10.12%
- COc1cc(CN2CCCC2)ccc1OC12CCCN(CC1)C2 (configuration not stated) — lower, 119.4%
- COc1cc(CN2CCCC2)ccc1Oc1ncccc1C(F)(F)F — lower, 26.33%
- COc1ccc(CCNC(=O)NCc2cccc(C(N)=O)c2)cc1OC — lower, 9.819%
- CC(C)c1nccn1C(C)C(=O)N1CCN(S(C)(=O)=O)CC1 (configuration not stated) — lower, 15.78%
- CC(C)c1cc(C(=O)N(c2ccc(F)cn2)C2CCOCC2)nn1C — lower, -15.95%
- COC[C@@]12CC[C@@H](N3CCOCC3)C[C@H]1CCN(c1ncccc1C)C2 — lower, -3.262%
- CN1CCN([C@@H]2CCN(C3CCOC3)[C@H]2Cc2cnn(C)c2)CC1.O=C(O)C(F)(F)F.O=C(O)C(F)(F)F.O=C(O)C(F)(F)F (some centres not stated) — lower, -5.901%
- O=C(C1CCOCC1)N1CC[C@H]2[C@H]1CCN2c1nncs1.O=C(O)C(F)(F)F — lower, 9.105%
- O=C(O)C(F)(F)F.O=C(c1cscn1)N1CCO[C@H]2[C@@H](Oc3ccccn3)CC[C@@H]21 — lower, -13.1%
- O=C(O)C(F)(F)F.O=C(c1cscn1)N1CC[C@@H]2[C@@H]1CCN2C1CCOC1 (some centres not stated) — lower, 99.27%
- O=C(O)C(F)(F)F.O=C(c1cscn1)N1CC[C@@H]2[C@@H]1CCN2C1CCOCC1 — lower, 97.96%
- CN(CC(=O)N(C)C1CCCCC1)Cc1nc2ccccc2c(=O)[nH]1 — lower, -1.325%
- CC(NC(=O)NC1CCN(Cc2ccccn2)CC1)c1ccco1 (configuration not stated) — lower, 5.238%
- c1cc(CNc2ccc(-c3nc(C4CC4)no3)cn2)no1 — lower, -4.81%
- CC(=O)NC1CCCN(c2nc3ccccc3cc2CO)C1 (configuration not stated) — lower, 8.297%
- COc1ccc(-n2ncc(C(C)NC3Cc4ccccc4C3)c2C)cc1 (configuration not stated) — lower, 4.346%
- Cc1ncsc1C(=O)NC1CCN(CC(=O)N(C)c2ccccc2)CC1 — lower, -1.351%
- O[C@@H]1C[C@@H](c2nc(Cc3ccccc3)no2)N(CC2CC2)C1 — lower, 3.423%
- NCC1Cc2cc(F)cc(-c3cnccn3)c2O1 (configuration not stated) — lower, -7.505%
- Cn1nnnc1SCC1COc2ccccc2O1 (configuration not stated) — lower, 100.3%
- CN(Cc1nc(CC2CC2)no1)CC1COc2ccccc2O1 (configuration not stated) — lower, -4.512%
- Cn1ccnc1-c1ccc(NCCC2COc3ccccc3O2)nn1 (configuration not stated) — lower, 7.675%
- N#Cc1cccc(N2CCC(CO)(CCOc3ccccc3)CC2)n1 — lower, -8.445%
- CC(C)n1ccnc1C1CCN(Cc2ccc(Cl)s2)CC1 — lower, -8.213%
- CSCC(C)(O)CNc1ccccn1 (configuration not stated) — lower, -2.267%
- O=C(Cn1ccc2c(Cl)cccc21)Nc1nc[nH]n1 — higher, 213.7%
- O=C(Cn1ccc2c(Cl)cccc21)N[C@@H](C(=O)O)c1ccccc1 — lower, 2.253%
- CC(=O)c1cn(CC(=O)NC(C(=O)O)C(C)C)c2ccccc12 (configuration not stated) — lower, -3.053%
- CC(=O)Nc1cccc2c1ccn2CC(=O)NC(C)C — lower, 119.7%
- COc1cccc2c1ccn2CCNC(=O)C(C)C — lower, 18.92%
- Cc1cccc(C)c1OCC(=O)Nc1cccn(C)c1=O — lower, -11.46%
- O=C(Cn1ccc2ccccc21)NCc1cc(N2CCOCC2)ncn1 — lower, -2.844%
- CC(=O)Nc1cccc2c1ccn2CC(=O)Nc1nc[nH]n1 — lower, 99.64%
- CN1CCN(c2cc(NC(=O)Cn3ccc4ccccc43)ncn2)CC1 — lower, -1.04%
- COc1cccc2c1ccn2CCC(=O)NCCCC(=O)O — lower, 22.13%
- CC(=O)Nc1cccc2c1ccn2CC(=O)Nc1n[nH]c(CC(C)C)n1 — lower, 102.1%
- CS(=O)(=O)N1CCN(C(=O)Cn2ccc3c(Cl)cccc32)CC1 — lower, 10.52%
- COCc1nc(C2CC2)nn1-c1cccc(F)c1 — lower, -12.44%
- Cc1ccc(Oc2ncccc2CNC2CCCCC2)cn1 — lower, -2.321%
- CN(C)C(=O)N1CCN(C(=O)C(c2ccccc2F)N(C)C)CC1 (configuration not stated) — lower, 0.4283%
- COc1cccc2c1ccn2CC(=O)N[C@@H](CCSC)C(=O)O — lower, 11.73%
- Cc1ccn(-c2ccccc2NCc2ncc[nH]2)n1 — lower, -9.69%
- CC(=O)Nc1cccc2c1ccn2CC(=O)Nc1ncc[nH]1 — lower, 101.7%
- CSCC[C@H](NC(=O)Cn1ccc2c(Cl)cccc21)C(=O)O — lower, 2.833%
- COCC(=O)NCCn1ccc2c(OC)cccc21 — lower, -0.7831%
- COc1cccc2c1ccn2CC(=O)Nc1nc[nH]n1 — lower, 91.25%
- CCOc1ncccc1Cn1cc(-c2ccc(CO)o2)nn1 — lower, -3.735%
- CCN(CC)C(=O)C1(NCc2nc(C)c(C)o2)CCCCC1 — lower, -3.366%
- CN(c1ccc(CNc2ccc(Cl)cn2)cc1)S(C)(=O)=O — lower, 3.879%
- COc1ccc(NC(=O)C(C)(C)C)cc1OCc1cccnc1 — lower, -1.901%
- Cc1csc(NC(=O)C2CSCCC(=O)N2)n1 (configuration not stated) — lower, -7.391%
- CC(=O)Nc1nc(C(=O)NC(C)c2ccncc2)cs1 (configuration not stated) — lower, -2.068%
- CCOc1ccccc1C(CC(=O)Nc1nc(C)cs1)NC(C)=O (configuration not stated) — lower, 0.8837%
- COc1coc(C(=O)Nc2nc(C)cs2)cc1=O — higher, 134.8%
- COc1coc(C(=O)Nc2ccncc2)cc1=O — lower, 119.4%
- Cn1ccc(C(=O)Nc2nc(-c3ccc4c(c3)CCO4)cs2)cc1=O — lower, -8.772%
- CC(=O)Nc1nc(C(=O)NC(C)c2cccnc2)cs1 (configuration not stated) — lower, -4.684%
- CCC(NC(=O)Nc1ccc(OC)c(C)c1)c1ccncc1 (configuration not stated) — lower, -4.572%
- COc1coc(C(=O)Nc2nc(-c3cccnc3)cs2)cc1=O — lower, 125.3%
- COc1ccc(NC(C)=O)cc1OCc1cccnc1 — lower, 0.9629%
- COc1cccc(SCC(=O)N2CCC(N3CCCC(O)C3)CC2)c1 (configuration not stated) — lower, 2.194%
- Cn1ccc(C(=O)Nc2nnc(-c3ccccn3)[nH]2)cc1=O — lower, -6.589%
- COc1coc(C(=O)Nc2nc(-c3ccccn3)cs2)cc1=O — higher, 131%
- COCc1csc(NC(=O)NCc2ccccn2)n1 — lower, 11.42%
- CCN(CC1CCOC1)C(=O)CCc1nc(C(C)(C)C)no1 (configuration not stated) — lower, -1.689%
- Cc1cc(C(N)=O)ccc1NC(=O)c1nc(N2CCCCC2)ncc1Cl — lower, -13.62%
- NS(=O)(=O)c1ccc(CNC(=O)c2ccc(Cl)cc2F)cc1 — lower, -5.173%
- Cc1cccc(C(=O)NCc2ccc(N3CCCCC3)nc2)n1 — lower, -4.595%
- O=C(Cn1cc(C(=O)O)ccc1=O)NCc1ccc(F)c(Cl)c1 — lower, 13.7%
- Nc1nc(N2CCCCCC2)ncc1C(=O)NCc1ccc(F)c(Cl)c1 — lower, 114.6%
- Nc1nc(N2CCCCC2)ncc1C(=O)NCc1ccc(F)c(Cl)c1 — lower, 94.05%
- O=C(Nc1cc(Cl)ccn1)c1nc(N2CCCC2)ncc1Cl — lower, -15.57%
- CC1CCCN(c2ncc(C(=O)NCc3ccc(F)c(Cl)c3)c(N)n2)C1 (configuration not stated) — lower, 73.04%
- CN(c1ncc(C(=O)NCc2ccccc2)c(N)n1)C1CCCCC1 — lower, 2.294%
